In PubChem BioAssay (NCATS):
Records with an inconclusive call do not appear. Active and inactive are the calls of the source. The call rests on the fitted dose curve; in most records, active means well fitted curve in the direction sought with a large enough effect; inconclusive means small, poorly fitted or top-dose-only effect, or another doubt; inactive means no such curve, though single readings can be large; an effect the other way counts as inactive or inconclusive.

Key:
[1] = qHTS of pediatric cancer cell lines to identify multiple opportunities for drug repurposing: Primary screen for A673 cells (AID 1347092); further: nearly all actives have a fitted effect of over 45% in size
Outline: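 Luminescence from CellTiter-Glo, taken after 15 min at room temperature, served as the proxy for metabolically active cells following 48 h treatment. Both potency and efficacy were taken from curves fitted to the titration data.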

[2] = qHTS of pediatric cancer cell lines to identify multiple opportunities for drug repurposing: Primary screen for SK-N-MC cells (AID 1347093)
Outline: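 Metabolically active cells were quantified by ATP-dependent luminescence (CellTiter-Glo, 15 min at room temperature) following 48 h treatment. Cells had been plated at 500-1,000 per well and settled for 5 h beforehand.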

[3] = qHTS of pediatric cancer cell lines to identify multiple opportunities for drug repurposing: Primary screen for BT-37 cells (AID 1347094)
Outline: (§1)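 Following a 5-hour attachment period, cells at 500-1,000/well received compounds and were cultured for 48 hours. CellTiter-Glo was added and luminescence read to estimate viable, metabolically active cells.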

[4] = qHTS of pediatric cancer cell lines to identify multiple opportunities for drug repurposing: Primary screen for NB-EBc1 cells (AID 1347095)
Outline: as §1

[5] = qHTS of pediatric cancer cell lines to identify multiple opportunities for drug repurposing: Primary screen for U-2 OS cells (AID 1347096); further: nearly all actives have a fitted effect of over 50% in size
Outline: (§2)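 Cells (500-1,000/well) rested 5 h, then received compounds for 48 h; metabolically active cells were measured by CellTiter-Glo luminescence. Final concentrations spanned up to 46 µM (MIPE, 11-point) or 0.59 nM-46 µM (NPC, 8-point) in primary screens, 11-point in follow-ups.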

[6] = qHTS of pediatric cancer cell lines to identify multiple opportunities for drug repurposing: Primary screen for SK-N-SH cells (AID 1347098); further: nearly all actives have a fitted effect of over 65% in size
Outline: as §2

[7] = qHTS of pediatric cancer cell lines to identify multiple opportunities for drug repurposing: Primary screen for NB1643 cells (AID 1347099); further: nearly all actives have a fitted effect of over 50% in size
Outline: as §1

[8] = qHTS of pediatric cancer cell lines to identify multiple opportunities for drug repurposing: Primary screen for BT-12 cells (AID 1347101); further: nearly all actives have a fitted effect of over 25% in size
Outline: as §2

[9] = qHTS of pediatric cancer cell lines to identify multiple opportunities for drug repurposing: Primary screen for Saos-2 cells (AID 1347097); further: nearly all actives have a fitted effect of over 40% in size
Outline: as §1

[10] = qHTS of pediatric cancer cell lines to identify multiple opportunities for drug repurposing: Primary screen for LAN-5 cells (AID 1347100)
Outline: as §2

Measured: Potency
Potency means the concentration at half of the fitted maximal effect.

N#CNC(=NCCCCCCOc1ccc(Cl)cc1)Nc1ccncc1
active: [1] 2.3 nM | [2] 3.3 nM | [3] 3.9 nM | [4] 1 nM | [5] 18.7 nM | [6] 60.7 nM | [7] 7.4 nM | [8] 544 nM

CCNC(=O)Nc1ccc(-c2nc3c(c(N4CCOC[C@H]4C)n2)CCN(C2COC2)C3)cc1
active: [1] 1480 nM | [2] 209 nM | [3] 1720 nM | [4] 1180 nM | [9] 4690 nM | [6] 17100 nM

COC(=O)C=CC(=O)OC
active: [1] 7430 nM | [2] 3.7 nM | [6] 15200 nM | [7] 7430 nM
inactive: [3] | [5] | [9]

COc1ccc(S(=O)(=O)Nc2cccnc2Nc2ccc(O)cc2)cc1
active: [1] 235 nM | [2] 296 nM | [3] 344 nM | [4] 16.6 nM | [9] 235 nM | [10] 46.9 nM | [8] 432 nM

Cc1ncc(-c2ccnc(Nc3ccc(S(C)(=O)=O)cc3)n2)n1C(C)C
active: [1] 935 nM | [2] 2350 nM | [3] 6110 nM | [4] 2350 nM | [9] 3720 nM | [7] 2350 nM | [8] 3850 nM

COc1cc(C(=O)NC2CCN(C)CC2)ccc1Nc1ncc2c(n1)N(C1CCCC1)CCC(=O)N2C(C)C
inactive: [5]
active: [1] 2960 nM | [2] 1180 nM | [3] 2430 nM | [4] 662 nM | [6] 6070 nM | [8] 21700 nM

C=CCNC1=C2C[C@@H](C)C[C@H](OC)[C@@H](O)[C@@H](C)C=C(C)[C@H](OC(N)=O)[C@@H](OC)C=CC=C(C)C(=O)NC(=CC1=O)C2=O
active: [1] 1480 nM | [2] 1660 nM | [3] 193 nM | [4] 1480 nM | [9] 1660 nM | [6] 2410 nM | [7] 1480 nM | [10] 2090 nM | [8] 19300 nM

O=C1NCCc2[nH]c(-c3ccncc3)cc21
active: [1] 1180 nM | [2] 4180 nM | [3] 3060 nM | [4] 2090 nM | [9] 4180 nM | [8] 2430 nM

CNC(=O)Nc1ccc(-c2nc(N3CC4CCC(C3)O4)c3cnn(C4CCC5(CC4)OCCO5)c3n2)cc1
active: [1] 372 nM | [2] 2.6 nM | [3] 30.6 nM | [4] 132 nM | [9] 209 nM
inactive: [7]

CC[C@]12C=CCN3CC[C@@]4(c5cc([C@@]6(C(=O)OC)C[C@H]7C[C@@H](C(C)(F)F)CN(Cc8c6[nH]c6ccccc86)C7)c(OC)cc5N(C)[C@H]4[C@@](O)(C(=O)OC)[C@H]1OC(C)=O)[C@@H]32
active: [1] 4.7 nM | [2] 3 nM | [3] 27.3 nM | [4] 11.8 nM | [9] 8.3 nM | [10] 5.3 nM | [8] 34.3 nM

COc1ccc(C[C@@H](C)[C@@H](C)Cc2ccc(OC)c(OC)c2)cc1OC
active: [1] 935 nM | [2] 833 nM | [3] 968 nM | [4] 118 nM | [9] 1050 nM | [10] 187 nM | [8] 863 nM
inactive: [6]

Cn1cc(C=CC(=O)c2cccc(F)c2)cc1C=CC(=O)NO
inactive: [3] | [4] | [5] | [8]
active: [1] 9350 nM | [2] 2960 nM | [6] 24100 nM | [7] 4690 nM

COc1cc(N2CCC(C(N)=O)CC2)ccc1Nc1nc(N)c(Cl)c(Nc2ccccc2S(=O)(=O)C(C)C)n1
active: [1] 1180 nM | [2] 132 nM | [4] 743 nM | [7] 526 nM | [10] 235 nM
inactive: [3] | [5] | [8]

COC(=O)[C@H](CCCN=C(N)N)NS(=O)(=O)c1ccc(C)cc1
inactive: [1] | [2] | [3] | [4] | [5] | [7] | [10] | [8]

CN(CC(=O)N(Cc1ccc(C2CCCCC2)cc1)c1ccc(C(=O)O)c(O)c1)S(=O)(=O)c1c(F)c(F)c(F)c(F)c1F
active: [1] 9350 nM | [2] 1480 nM | [3] 17200 nM | [4] 26400 nM | [9] 16600 nM | [6] 21500 nM | [7] 20900 nM | [10] 23500 nM
